Assay results: PubChem BioAssay
Calls of active or inactive are those of the source. Unless noted, no rule for the calls is given here.

Tests used:
[1] = HepG2 liver cancer cell viability effects, profiling panel, resazurin fluorescence, 24 h, PK04 Diversity Set (AID 1172); details: higher = more signal; also: test concentration not given here
[2] = basal S. cerevisiae growth modulation, no modifier, primary screen, OD600, strain BY4716, 24 h, basal condition (AID 1173); details: OD600, 24 h, higher = more signal, called active from +8 up or from −8 down
[3] = MM1S myeloma cell viability, profiling panel, resazurin fluorescence, basal, 24 h, PK04 Diversity Set (AID 1174); details: higher = more signal, called active from +8 up or from −8 down;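 also: MM1S multiple myeloma cell line; test concentration not given here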
[4] = molecular target: Dihydroorotate dehydrogenase (quinone), mitochondrial (Plasmodium falciparum (isolate 3D7)) (UniProt Q08210); assay: PfDHODH enzyme inhibitors, primary screen, biochemical, C-terminal His tag, absorbance 600 nm (AID 1175); details: DCIP absorbance 600 nm, higher = more signal, called active from +8 up or from −8 down;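 also: recombinant parasite enzyme with a five histidine tag at its C terminus; test concentration not given here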
Chain of Dihydroorotate dehydrogenase (quinone), mitochondrial (Plasmodium falciparum (isolate 3D7)) (Q08210 whole entry, looked up): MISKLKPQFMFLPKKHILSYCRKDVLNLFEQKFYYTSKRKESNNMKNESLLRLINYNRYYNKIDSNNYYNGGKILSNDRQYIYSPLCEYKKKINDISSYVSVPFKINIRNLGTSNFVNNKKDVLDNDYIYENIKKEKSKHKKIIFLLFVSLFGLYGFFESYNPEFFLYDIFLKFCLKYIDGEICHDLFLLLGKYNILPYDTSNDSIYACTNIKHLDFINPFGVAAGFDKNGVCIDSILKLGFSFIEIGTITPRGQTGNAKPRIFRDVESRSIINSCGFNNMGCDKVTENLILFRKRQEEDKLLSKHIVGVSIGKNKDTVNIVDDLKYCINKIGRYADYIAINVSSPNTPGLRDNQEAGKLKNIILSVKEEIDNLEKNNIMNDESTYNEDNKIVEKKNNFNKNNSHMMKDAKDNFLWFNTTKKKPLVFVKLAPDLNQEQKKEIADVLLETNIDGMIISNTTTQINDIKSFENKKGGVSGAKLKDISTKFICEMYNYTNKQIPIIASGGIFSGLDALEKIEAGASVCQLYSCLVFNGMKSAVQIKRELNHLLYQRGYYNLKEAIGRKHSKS

[5] = P. aeruginosa biofilm formation inhibitors, primary screen, strain PAO1, LB-PBS medium, absorbance 600 nm (AID 1176); also: test concentration not given here; details: P. aeruginosa PAO1 growth/biofilm, A600, 12 h; higher = more signal
[6] = S. cerevisiae RM11-1a growth modifiers, primary screen, strain RM11-1a, OD600, basal, 24 h (AID 1177); details: OD600, 24 h, higher = more signal, called active from +8 up or from −8 down;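 also: cultures grown under basal conditions with no added stressor; test concentration not given here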
[7] = E. coli acrAB mutant growth effects, primary screen, E. coli filamentation inducers, strain DRC39, OD650, 24 h (AID 1178); details: higher = more signal, called active from +8 up or from −8 down;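 also: growth measured as culture turbidity by optical density at 650 nm; test concentration not given here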
[8] = E. coli acrAB mutant growth effects, primary screen, E. coli filamentation inducers, strain DRC39, OD650, 48 h (AID 1179);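 also: screen aims at cell division blockers that make cells filament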; details: E. coli DRC39 delta-acrAB growth, higher = more signal, called active from +8 up or from −8 down
[9] = RPMI8226 myeloma cell viability, profiling panel, resazurin fluorescence, basal, 24 h, PK04 Diversity Set (AID 1180); details: higher = more signal;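 also: RPMI8826 multiple myeloma cell line at 5000 cells per well; test concentration not given here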
[10] = molecular target: E3 ubiquitin-protein ligase XIAP (Homo sapiens) (UniProt P98170); assay: XIAP binders, primary screen, biophysical, small-molecule microarray, fluorescence 635 nm (AID 1181); details: small-molecule microarray binding, higher = more signal;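 also: score merges 667 nm emission and signal to noise over triplicate slides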
Chain of E3 ubiquitin-protein ligase XIAP (Homo sapiens) (P98170 whole entry, looked up): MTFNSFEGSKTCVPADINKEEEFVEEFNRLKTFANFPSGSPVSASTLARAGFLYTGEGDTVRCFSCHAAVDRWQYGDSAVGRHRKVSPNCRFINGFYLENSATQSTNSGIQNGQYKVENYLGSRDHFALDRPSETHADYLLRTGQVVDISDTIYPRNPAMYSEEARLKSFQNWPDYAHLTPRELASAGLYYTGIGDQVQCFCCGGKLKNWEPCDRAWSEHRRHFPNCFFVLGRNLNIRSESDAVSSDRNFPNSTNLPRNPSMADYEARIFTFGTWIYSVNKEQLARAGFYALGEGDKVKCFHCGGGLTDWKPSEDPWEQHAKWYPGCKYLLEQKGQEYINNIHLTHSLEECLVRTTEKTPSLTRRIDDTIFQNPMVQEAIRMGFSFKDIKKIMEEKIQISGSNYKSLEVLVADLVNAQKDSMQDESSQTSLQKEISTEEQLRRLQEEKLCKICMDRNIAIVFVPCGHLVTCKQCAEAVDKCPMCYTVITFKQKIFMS

Compound | z-score [1] | z-score [2] | z-score [3] | composite z-score [4] | z-score [5] | z-score [6] | z-score [7] | z-score [8] | z-score [9] | composite z-score [10]
C/C=C\[C@@H](NCc1ccccc1Br)[C@@H](O)Cc1ccccc1 | -0.391 | -9.3 (active) | -0.393 (inactive) | -2.11 (inactive) | -1.61 (inactive) | -0.572 (inactive) | -0.179 (inactive) | -1.18 (inactive) | -0.645 | 0.0785
CCc1cc2c(nc1CC)CCN(CCC(C)=NOC[C@@H](O)[C@H]1O[C@@H]3OC(C)(C)O[C@@H]3[C@H]1O)C2 | -0.595 | 0.0824 (inactive) | -0.244 (inactive) | -0.439 (inactive) | 0.535 (inactive) | -0.752 (inactive) | 0.548 (inactive) | -0.953 (inactive) | -0.269 | -0.365
COC(=O)[C@@H]1CC[C@H](C)[C@@H](c2ccc(C)cc2)N1C(=O)c1ccc(C=NOC[C@@H](O)COCc2ccco2)cc1 | -0.609 | -0.346 (inactive) | -1.06 (inactive) | 0.13 (inactive) | 0.147 (inactive) | 0.0787 (inactive) | 0.462 (inactive) | 0.663 (inactive) | -1.49 | -0.0891
O=C1[C@H]2[C@H]3[C@H](O)[C@H](O)CC(=NOCc4ccccc4)[C@H]3CC[C@H]2C(=O)N1c1cccc(Oc2ccccc2)c1 | 1.44 | -0.47 (inactive) | 0.968 (inactive) | -0.278 (inactive) | -0.131 (inactive) | -0.0244 (inactive) | 0.416 (inactive) | -0.482 (inactive) | 0.564 | -0.193
CO[C@@H]1COC(=O)CCC[C@@H](C)[C@H](OC)COC(=O)[C@H](Cc2ccccc2)NC(=O)CC=C[C@H]1C | 0.229 | -0.987 (inactive) | -0.15 (inactive) | 0.615 (inactive) | -0.291 (inactive) | 0.926 (inactive) | 0.024 (inactive) | 0.407 (inactive) | 1.05 | 0.0155
Cn1cccc1C(O)C1C=CC2C(=O)NC(=O)C2N1Nc1ccccn1 (stereo not given) | -1.49 | 0.784 (inactive) | -1.28 (inactive) | 1.21 (inactive) | 0.543 (inactive) | -0.0064 (inactive) | -0.512 (inactive) | -0.204 (inactive) | -0.868 | 0.203
CC(=O)OC[C@H]1O[C@H](CCON=C(C)CCN2CCc3nc(-c4ccccc4)c(-c4ccccc4)cc3C2)C=C[C@@H]1OC(C)=O | 0.0962 | -0.0567 (inactive) | -0.91 (inactive) | -0.439 (inactive) | 0.441 (inactive) | -0.64 (inactive) | 0.304 (inactive) | -0.545 (inactive) | 0.28 | 0.275
COc1ccc([Si](C)(C)[C@H]2[C@H](CC(=O)N3CCC[C@H]3CO)O[C@@]3(C(=O)N(Cc4cccc(N5C(=O)COc6ccccc65)c4)c4ccccc43)[C@@H]2C)cc1 | -0.58 | -1.16 (inactive) | -0.986 (inactive) | -3.33 (inactive) | 1.85 (inactive) | -1.74 (inactive) | 1.21 (inactive) | 1.32 (inactive) | -0.524 | -0.0795
CC(CCC(=O)OC[C@H]1O[C@H](C#Cc2ccccc2)C=C[C@@H]1Oc1ccc(C)cc1)=NOC[C@@H](O)[C@H]1O[C@@H]2OC(C)(C)O[C@@H]2[C@H]1O | -0.279 | 0.197 (inactive) | 0.134 (inactive) | -2.15 (inactive) | -0.324 (inactive) | 0.71 (inactive) | 0.844 (inactive) | 1.1 (inactive) | 0.0234 | -0.325
O=C1C[C@@H](O)[C@@H](O)[C@@H]2[C@@H]3C(=O)N(Cc4ccc5c(c4)OCO5)C(=O)[C@@H]3CC[C@@H]12 | 0.227 | 0.189 (inactive) | -0.0728 (inactive) | 0.745 (inactive) | -0.131 (inactive) | 0.258 (inactive) | 0.0081 (inactive) | 0.0272 (inactive) | -0.707 | 0.0908
C[C@@H](c1ccccc1)N1C(=O)[C@H]2[C@H]3[C@H](O)[C@H](O)CC(=NOC[C@@H](O)COCc4ccco4)[C@@H]3CC[C@H]2C1=O | -0.52 | 0.984 (inactive) | -0.422 (inactive) | 0.407 (inactive) | 0.176 (inactive) | 0.819 (inactive) | -0.892 (inactive) | -0.41 (inactive) | 0.2 | -0.131
C[C@@H](c1ccccc1)N1C(=O)[C@H]2[C@H]3[C@H](O)[C@H](O)CC(=NNC(=O)OCc4ccccc4)[C@H]3CC[C@H]2C1=O | 0.2 | 0.976 (inactive) | -0.139 (inactive) | 0.749 (inactive) | 0.413 (inactive) | 0.993 (inactive) | -0.327 (inactive) | -0.462 (inactive) | 0.368 | -0.163
CCOC(=O)CCN1C(=O)[C@H]2[C@H]3[C@H](O)[C@H](O)CC(=NOC[C@@H](O)COCc4ccco4)[C@@H]3CC[C@H]2C1=O | -0.454 | 0.846 (inactive) | -1.27 (inactive) | 0.318 (inactive) | -0.0121 (inactive) | 0.176 (inactive) | -0.153 (inactive) | 0.324 (inactive) | -0.8 | -0.124
CCOC(=O)CCN1C(=O)[C@H]2[C@H]3[C@H](O)[C@H](O)CC(=O)[C@H]3CC[C@H]2C1=O | -0.228 | -0.329 (inactive) | 0.552 (inactive) | -2.85 (inactive) | 0.0122 (inactive) | -0.336 (inactive) | 0.231 (inactive) | -1.81 (inactive) | 0.566 | 0.065
CCN(CC)c1ccc(N2CC=CC34O[C@@H]5/C=C\CCC(C)OC(=O)C5[C@H]3C(=O)N(CCCO)[C@@H]4C2=O)cc1 (stereo not given in full) | -0.649 | 1.09 (inactive) | 0.267 (inactive) | 0.424 (inactive) | -0.745 (inactive) | 1.21 (inactive) | 0.692 (inactive) | 0.562 (inactive) | 0.47 | -0.0243
NC(=O)NCC#Cc1ccc2c(c1)[C@]1(C(=O)N2)[C@H](c2ccc(O)cc2)N2[C@H](c3ccccc3)[C@H](c3ccccc3)OC(=O)[C@H]2[C@@H]1C(=O)N1CCCCCCC1 | 0.855 | 1.16 (inactive) | 0.949 (inactive) | -0.127 (inactive) | 1.1 (inactive) | 1.96 (inactive) | 1.04 (inactive) | -0.817 (inactive) | 1.36 | -0.0925
CN(C)c1ccc(C(O)C2C=CC3C(=O)N(c4ccccc4)C(=O)C3N2Nc2ccccc2F)cc1 (stereo not given) | -0.268 | -1.77 (inactive) | -0.234 (inactive) | 1.03 (inactive) | 0.657 (inactive) | 0.545 (inactive) | -0.853 (inactive) | -1.08 (inactive) | -1.02 | 0.24
CN1C(=O)[C@@]2(CCC(=O)OC(C)(C)C)N=C(c3ccc(OCCCO)cc3)O[C@H]2c2ccccc21 | 0.761 | -1.04 (inactive) | -1.82 (inactive) | -0.281 (inactive) | 0.0279 (inactive) | -0.177 (inactive) | 1.2 (inactive) | 0.767 (inactive) | -1.99 | 0.169
CC(CCC(=O)OC[C@H]1O[C@H](C#Cc2ccccc2)C=C[C@@H]1Oc1ccc(C)cc1)=NO[C@@H](C)c1cn([C@H](CO)Cc2ccccc2)nn1 | 0.0474 | 0.542 (inactive) | 0.925 (inactive) | -2.15 (inactive) | -0.786 (inactive) | -0.0398 (inactive) | -0.26 (inactive) | -1.24 (inactive) | 0.911 | -0.338
CC(C)C[C@@H]1NC(=O)[C@H]2C[C@@H](C(=O)O)[C@@H](c3ccc(O)cc3)N2C1=O | 0.374 | 0.0437 (inactive) | 0.816 (inactive) | 0.425 (inactive) | -0.86 (inactive) | 1.58 (inactive) | -0.139 (inactive) | -0.456 (inactive) | 0.453 | -0.125
O=C1[C@H]2[C@H]3[C@H](O)[C@H](O)CC(=NO[C@@H]4O[C@H](CO)[C@@H](O)[C@H](O)[C@H]4O)[C@H]3CC[C@H]2C(=O)N1Cc1ccc2c(c1)OCO2 | 0.777 | -0.159 (inactive) | 0.466 (inactive) | 0.461 (inactive) | -0.249 (inactive) | 0.929 (inactive) | 0.76 (inactive) | 0.385 (inactive) | 0.367 | -0.4
C#CCCCON=C1C[C@@H](O)[C@@H](O)[C@@H]2[C@@H]3C(=O)N(c4cccc(Oc5ccccc5)c4)C(=O)[C@@H]3CC[C@@H]12 | 0.32 | -1.13 (inactive) | 0.47 (inactive) | 1 (inactive) | -0.601 (inactive) | -0.293 (inactive) | -0.146 (inactive) | -0.0303 (inactive) | 0.868 | 0.0153
COc1ccccc1CN1C(=O)c2ccccc2[C@@]2(Cc3ccccc3N(C(C)C)C2=O)[C@@H]1c1ccc(CO)cc1 | -0.643 | 0.439 (inactive) | -0.647 (inactive) | -3.28 (inactive) | 0.376 (inactive) | -1.56 (inactive) | 0.549 (inactive) | 1.14 (inactive) | -0.457 | 0.161
CC(CCN1CCc2nc(-c3ccccc3)c(-c3ccccc3)cc2C1)=NO[C@@H](C)c1cn([C@H](CO)Cc2ccccc2)nn1 | -1.41 | -3.25 (inactive) | -0.996 (inactive) | -1.81 (inactive) | -0.23 (inactive) | -2.23 (inactive) | -0.249 (inactive) | -0.147 (inactive) | -0.914 | -0.376
CCN1C(=O)[C@H]2[C@H]3[C@H](O)C=CC(=O)[C@@H]3CC[C@H]2C1=O | 0.384 | -0.067 (inactive) | 0.442 (inactive) | -0.28 (inactive) | -0.519 (inactive) | 0.197 (inactive) | 0.484 (inactive) | 0.205 (inactive) | -0.194 | -0.133
COc1ccccc1CN1C(=O)c2ccccc2[C@@H](C(=O)NCC(F)(F)F)[C@@H]1c1ccc(CO)cc1 | 1.06 | 0.403 (inactive) | -1.15 (inactive) | 0.338 (inactive) | 0.512 (inactive) | -0.0178 (inactive) | 0.796 (inactive) | 1.69 (inactive) | 0.268 | -0.148
